According to article PMC4552634, “A New Set of Chemical Starting Points with Plasmodium falciparum Transmission-Blocking Potential for Antimalarial Drug Discovery” (PLoS ONE, 2015):
About 3,200 (25%) of roughly 13,000 compounds showed an effect of 50% or more. Some of the results follow.

Each compound was assayed on P. falciparum stage V gametocytes. Conditions: 48 h, 5 µM; inhibitor.
Set-up: BacTiter-Glo ATP luminescence viability of purified stage V gametocytes in 384-well plates, per cent inhibition versus DMSO

| Structure (SMILES) | % Inhibition |
| --- | --- |
| O=C(NCCNc1ccnc(NCc2ccc(F)cc2)n1)c1cc2ccccc2s1 [TCMDC-133646] | -28.02% |
| NC(=NCCc1ccccc1Cl)c1ccc2ccccc2c1 [TCMDC-137524] | -3.713% |
| COc1ccccc1CCNc1nc(C)cc(N[C@@H](CC(C)C)C(=O)NCc2cccc(F)c2)n1 [TCMDC-134863] | 80.77% |
| COC(=O)c1cccc(NC(=O)NC2CCN(c3ccnc(Nc4ccc(F)cc4)n3)C2)c1 (stereo not shown) [TCMDC-133606] | -36.49% |
| O=C(Nc1cccc(CN2CCCN(Cc3cccc(Cl)c3)CC2)c1)c1ccc(Cl)c(Cl)c1 [TCMDC-141822] | 77.55% |
| CN(C)CCCOc1cc(NC(=O)Nc2ccc(-c3ccncc3)c3ccccc23)ccc1I [TCMDC-139136] | 21.74% |
| CSc1ccc(CN2CCC(NC(=O)c3ccc(-c4cccc(Cl)c4)s3)CC2)cc1 [TCMDC-134341] | 12.93% |
| CC1(C)N=C(N)N=C(N)N1OCCCOc1c(Cl)cc(Cl)cc1Cl [TCMDC-131623] | -2.968% |
| Cc1cc(NCCC(=O)Nc2ccccc2)nc(NCc2ccccc2C)n1 [TCMDC-134901] | 2.536% |
| N#Cc1ccc(CCNc2nccc(-c3cccc(CN4CCNCC4)c3)n2)cc1 [TCMDC-134845] | 38.8% |
| COc1ccc(CNC(=O)NC2CCN(c3ccnc(Nc4ccc(F)cc4)n3)C2)cc1 (stereo not drawn) [TCMDC-133592] | -44.87% |
| CNCCNCc1ccc(-c2ccc(-c3nc4c(C)cccc4[nH]3)cc2)cc1 [TCMDC-132837] | 80.14% |
| O=C(NCc1ccccc1)Nc1ccc(-c2cccc(-c3nc4ccc(C(F)(F)F)cc4[nH]3)c2)cc1 [TCMDC-133160] | -18.34% |
| CN(C)CCCNCc1cn(S(=O)(=O)c2ccccc2Cl)c2ccccc12 [TCMDC-136302] | 105.4% |
| Cc1nc(N)nc(N)c1-c1ccc(Cl)c(Cl)c1 [TCMDC-123931] | 6.997% |
| Cc1ccc(CNC(=O)[C@H](Cc2ccccc2)Nc2cc(C)nc(NCc3ccccc3C)n2)cc1 [TCMDC-134905] | 48.7% |
| N#Cc1ccccc1C1CCN(C2CCC(Nc3cc(-c4cccnc4)ccn3)CC2)CC1 (stereo not drawn) [TCMDC-134834] | -2.713% |
| COc1cccc(Nc2nc(Nc3cccc(C#N)c3)cc(-c3ccncc3)n2)c1 [TCMDC-133447] | 6.387% |
| COc1cccc(Nc2nc(C)cc(NC3CCCC3)n2)c1 [TCMDC-133464] | 31.06% |
